High-throughput results from PubChem.
GALR2 blocker = antagonists of human galanin receptor 2 (GALR2); GALR2-expressing cells, antagonist mode; inhibition, % at 4 µM; actives 0.39% (n = 140,000); in the data active = inhibition above about 27%;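 also: cells stimulated with galanin 1-16 at roughly its EC80; 0% = agonist challenge control and 100% = basal control without agonist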
GALR2 ag = activates the human galanin receptor 2; O43603; GALR2-expressing cells, agonist activation read-out; activation, % (test concentration not listed); actives 0.48% (n = 140,000); AID 803; in the data active = activation above about 5%, passing the limit was not always enough;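 also: 0% = vehicle buffer wells and 100% = reference agonist at full effect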
S1P2 blocker = antagonists of human S1P2 receptor | O95136 | cell-based S1P2 antagonist assay, inhibition at 5 uM | inhibition, % at 5 µM | actives 0.21% (n = 97,000) | AID 736; in the data active = inhibition above about 45%;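 also: CRE beta-lactamase reporter cells expressing human S1P2 stimulated with S1P; 0% = agonist at EC80 alone and 100% = agonist plus reference antagonist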
Target sequence (O95136 whole entry, looked up): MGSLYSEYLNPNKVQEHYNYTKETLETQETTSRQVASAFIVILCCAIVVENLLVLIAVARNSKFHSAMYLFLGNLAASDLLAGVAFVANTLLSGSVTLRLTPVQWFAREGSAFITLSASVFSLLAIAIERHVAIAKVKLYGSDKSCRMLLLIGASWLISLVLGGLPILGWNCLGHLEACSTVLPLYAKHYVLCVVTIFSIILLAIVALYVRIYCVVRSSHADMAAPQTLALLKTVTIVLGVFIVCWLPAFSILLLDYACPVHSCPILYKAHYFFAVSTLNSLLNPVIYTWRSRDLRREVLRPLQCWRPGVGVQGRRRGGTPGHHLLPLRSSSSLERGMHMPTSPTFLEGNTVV
S1P2 agonist = agonists of human S1P2 receptor; O95136; S1P2-expressing cell line, agonist reporter read-out; activation, % at 4.5 µM; actives 0.46% (n = 97,000); in the data active = activation above about 16%;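 also: 0% = vehicle low control and 100% = maximal reference agonist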
GALR2 agon conf = GALR2 (human) agonism confirmed; shares compounds with GALR2 ag; activation, % at 5.6 µM; actives 10% (n = 460); GALR2-expressing cells, agonist activation; AID 864; in the data active = activation above about 8.4%;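 also: 0% = buffer-only vehicle wells and 100% = full reference agonist response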
BLA activ ctr = activates beta-lactamase reporter in GALR2 agonist counterscreen | shares compounds with GALR2 ag | CHO NFAT-bla reporter, beta-lactamase FRET activation | activation, % at 5.6 µM | actives 10% (n = 460) | AID 865;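 active = activation above the screen-wide mean activation plus 3 SD, cut at about 8% in these data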;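 also: 0% = DMSO with PBS wells and 100% = thapsigargin positive control wells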
Starred values were filed as active, the others as inactive; x = no result given. Hits are enriched below; roughly 1.2% of the tested compounds scored in any of these assays.

SMILES | GALR2 blocker | GALR2 ag | S1P2 blocker | S1P2 agonist | GALR2 agon conf | BLA activ ctr
CCOC(=O)c1cc2c(=O)n3ccccc3nc2n(CCCOC)c1=NC(C)=O | -14 | 13* | -56 | 35* | x | x
Cc1ccccc1NCC(=O)N/N=C\C=C\c1cccc([N+](=O)[O-])c1 | -3 | -1 | x | x | x | x
Cc1ccc(S(=O)(=O)Nc2cccc3cccnc23)cc1 | 8 | 0 | -14 | -4 | x | x
Cc1ccc(C(=O)NC(=S)NCC2CCCO2)cc1Br (stereo unspecified) | -3 | 1 | x | x | x | x
O=C(Nc1cccc(C(F)(F)F)c1)c1cc(-c2ccc(F)cc2)on1 | 1 | 9 | 6 | -7 | 0 | -2
CCC(=O)NNc1ncnc2ccccc12 | -3 | -2 | x | x | x | x
CCCCn1nc(NC(=O)c2cccs2)c2cc3ccccc3nc21 | 10 | 11 | 13 | 6 | 2 | 4
COc1cc2c(cc1OC)-c1cc(OCc3cccnc3)nc(=O)n1CC2 | 2 | -1 | -36 | 23* | x | x
CCOC(=O)C1(c2ccccc2)NC(c2ccccc2C)C2C(=O)N(c3ccc4c(c3)OCO4)C(=O)C21 (stereo unspecified) | 13 | -1 | -1 | -7 | x | x
Cc1ccc(CNC(=O)c2ccc(N3CCCC3=O)cc2)cc1 | 7 | -2 | 6 | -2 | x | x
CCOc1ncccc1C(=O)OCc1ccc(C#N)cc1 | -5 | 0 | x | x | x | x
CCCCCn1c(=NC(C)=O)c(C#N)cc2c(=O)n3ccccc3nc21 | 2 | 2 | -36 | 9 | x | x
CCC(c1nnnn1Cc1ccc(F)cc1)N(CCCO)Cc1cc2cc3c(cc2[nH]c1=O)OCO3 (stereo unspecified) | 9 | 0 | -1 | -6 | x | x
COc1ccccc1N1CCN(C(CNS(=O)(=O)c2ccccc2)c2cccnc2)CC1 (stereo unspecified) | -6 | 10 | -49 | -1 | 0 | -2
COCCNC(=O)CN1CCN(C(c2ccccc2)c2ccccc2)CC1 | 5 | -3 | 9 | 55* | x | x
COc1ccc(NC(=O)COc2ccccc2)c(OC)c1 | 2 | 16* | 5 | -3 | -1 | -3
CCOC(=O)c1c(NC(=O)COC(=O)c2nc(Cl)ccc2Cl)sc2c1CCC2 | -3 | 0 | x | x | x | x
O=[n+]1cc(-c2cccc3ccccc23)n([O-])c2c1CCC2 | 7 | -1 | 0 | -6 | x | x
CC(=O)c1c(C)[nH]c(C(=O)OCC(=O)Nc2cc(Cl)ccc2[N+](=O)[O-])c1C | 25 | -1 | x | x | x | x
Cc1noc2ncnc(Sc3c(Cl)cccc3Cl)c12 | 20 | -3 | 48* | -6 | x | x
CC(C)(C)c1cc(CCC(=O)NNC(=S)NC(=O)c2ccccc2)cc(C(C)(C)C)c1O | -5 | 35* | x | x | 37* | 29*
COc1cc(Cl)c(C)cc1NC(=O)CSc1cc(Cl)ccc1Cl | -14 | 1 | x | x | x | x
CCCCCCc1cc2cc(-c3nnc(-c4ccccc4O)o3)c(=O)oc2cc1O | 13 | 18* | x | x | x | x
COc1ccc2[nH]c3c(NCCN(C(C)C)C(C)C)ncnc3c2c1 | 6 | 0 | -11 | -6 | x | x
Cc1cc(NC(NC(=O)c2ccco2)(C(F)(F)F)C(F)(F)F)no1 | 4 | 8 | -14 | -6 | 0 | -1
SMILES | GALR2 blocker | GALR2 ag | S1P2 blocker | S1P2 agonist | GALR2 agon conf | BLA activ ctr
CC(=O)NCN1CCN(CNC(C)=O)CC1 | 6 | 11 | 13 | -4 | 0 | -2
COc1ccc2ccccc2c1/C=N/NC(=O)c1sc(N)c(C#N)c1C | -4 | 12* | x | x | 8 | 7
CN(C(=O)COC(=O)CNC(=O)C12CC3CC(CC(C3)C1)C2)C1CCS(=O)(=O)C1 (stereo unspecified) | 7 | 0 | x | x | x | x
C/C(=N\Nc1nc2c(s1)CCCC2)c1ccccc1 | 14 | -3 | 5 | -4 | x | x
Cn1nnnc1SCC(=O)NCCCc1ccccc1 | -4 | 12* | 24 | -9 | 0 | -2
Cc1nnc(SCC(=O)c2cc(C)n(-c3ccc4c(c3)OCO4)c2C)s1 | -8 | 10 | -5 | -5 | -1 | -2
COc1ccc(-c2cc(C#N)nc(Oc3ccc(Cl)cc3)n2)cc1 | -23 | 1 | x | x | x | x
O=C(Nc1cccc(O)c1)c1cnn2cccnc12 | 5 | -2 | 4 | -1 | x | x
Nc1c(C(=O)NCC2CCCO2)sc(=S)n1-c1ccccc1 (stereo unspecified) | 8 | 10 | -8 | -2 | -1 | -2
COCCn1c(=NC(C)=O)sc2cc([N+](=O)[O-])ccc21 | 1 | 6.2* | x | x | x | x
COc1cc(-c2nnc3n2N=C(c2ccccc2)CS3)cc(OC)c1OC | -7 | 1 | -26 | 34* | x | x
CCOC(=O)C1CCCN(C(=S)Nc2cc(C)cc(C)c2)C1 (stereo unspecified) | 9 | -2 | -6 | -1 | x | x
Cc1ccc(-n2[nH]c(C)c(CCC#N)c2=O)cc1 | 8 | -1 | x | x | x | x
CCCN1C(=O)/C(=C/c2ccc(C)o2)SC1=Nc1ccc(OC)cc1 | -9 | -2 | 3 | -10 | x | x
COc1ccccc1-c1cc(C(F)(F)F)nc(S(=O)(=O)CCCC(=O)N2CCOCC2)n1 | 4 | 11 | -49 | -3 | 1 | 7
O=C1c2cccc3c([N+](=O)[O-])ccc(c23)C(=O)N1c1ccc(Cl)cn1 | 18 | 2 | 71* | 4 | x | x
O=C(NC(=S)Nc1ccc(NC(=O)c2cccs2)cc1)c1cc2ccccc2o1 | 4 | 11* | x | x | 3 | 2
C=CCOc1ccc(C2/C(=C(\O)c3ccc(F)cc3)C(=O)C(=O)N2CCCN(C)C)cc1 (stereo unspecified) | 7 | 8.3* | 6 | -10 | 0 | 0
COc1ccc(CCn2c(=N)c(C(=O)NCc3ccco3)cc3c(=O)n4ccccc4nc32)cc1 | 1 | 0 | 15 | -2 | x | x
CCOc1ccc(C(=O)/C=C/c2cn(CN3CCN(C)CC3)c3ccccc23)cc1 | 12 | 12* | 10 | 4 | 2 | 4
COc1ccc(CC(=O)Nc2cccc(-c3nnc(-c4ccc(C)cc4)o3)c2)cc1OC | 26 | -2 | x | x | x | x
Cc1ccccc1Nc1nc(N)nc(COC(=O)c2cccc(S(=O)(=O)NCc3ccccc3)c2)n1 | -6 | 5.0* | x | x | x | x
CCn1c(C)cc(/C=C2\NC(=O)N(CC(=O)Nc3cccc(C)c3)C2=O)c1C | -13 | -2 | -22 | -3 | x | x
Cc1cccc(-n2ncc3c(NC(C)C)ncnc32)c1 | 27* | -2 | x | x | x | x
Cc1ccc(C)c(NC(=S)NC(NC(=O)N(C)C)C(Cl)(Cl)Cl)c1 (stereo unspecified) | 7 | -3 | 10 | -6 | x | x
O=C(c1cccs1)N1CCN(Cc2ccccc2[N+](=O)[O-])CC1 | 15 | -1 | x | x | x | x
O=C(N/N=C/c1cccc(OCC(=O)N2CCCC2)c1)C(=O)Nc1ccccc1F | -7 | 0 | x | x | x | x
CCOC(=O)c1ccc(Nc2nc(-c3cccnc3)nc3ccccc23)cc1 | 6 | 0 | -7 | 7 | x | x
